Test results as given in paper PMC7862700, “An all-to-all approach to the identification of sequence-specific readers for epigenetic DNA modifications on cytosine”.

Tests used:
Test in all cases: DAPPL (digital affinity profiling via proximity ligation, sequencing); 10 mM Tris-HCl pH 7.5, 50 mM NaCl, 1 mM DTT, 4% glycerol, room temperature, 30 min; GST-TFs on glutathione beads, 16-mer random dsDNA library, 0.1% formaldehyde crosslink after washing; high values mean tight binding
FEV = molecular target: T1, FEV (Homo sapiens, UniProt Q99581 1-238); conditions: protein: recombinant; tags: N-terminal GST; dsDNA, one strand shown
T1 sequence: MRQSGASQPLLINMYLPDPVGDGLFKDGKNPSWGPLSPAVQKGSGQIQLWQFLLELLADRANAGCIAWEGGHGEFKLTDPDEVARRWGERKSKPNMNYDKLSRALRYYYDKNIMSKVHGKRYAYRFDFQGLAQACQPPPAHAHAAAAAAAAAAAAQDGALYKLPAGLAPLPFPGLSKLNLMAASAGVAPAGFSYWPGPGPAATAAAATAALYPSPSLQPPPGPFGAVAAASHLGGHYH
Outline: (§1)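 Binding signal is each hexamer's read frequency for a factor divided by its frequency in the tag-only sample. The factors were GST-fused human transcription factors from yeast, captured on glutathione beads, DNA-barcoded and pooled with that sample. Pools were incubated with 200 nmole of a random double-stranded 16-mer DNA library in Tris/NaCl/DTT/glycerol buffer at room temperature for 30 min, then washed, crosslinked with 0.1% formaldehyde, proximity-ligated with BsaI/T4 ligase (1 h, 37 °C), PCR-amplified and sequenced on an Illumina NextSeq500.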

ETV5 = ETV5 (Homo sapiens, UniProt P41161 1-510); conditions: protein: recombinant; tags: N-terminal GST; dsDNA, one strand shown
Outline: as §1

HSF1 = HSF1 (Homo sapiens, UniProt Q00613 1-529); conditions: protein: recombinant; tags: N-terminal GST; chain copies: 3; dsDNA, one strand shown
Outline: as §1

SPIC = molecular target: T2, SPIC (Homo sapiens, UniProt Q8N5J4 1-248); conditions: protein: recombinant; tags: N-terminal GST; dsDNA, one strand shown
T2 sequence: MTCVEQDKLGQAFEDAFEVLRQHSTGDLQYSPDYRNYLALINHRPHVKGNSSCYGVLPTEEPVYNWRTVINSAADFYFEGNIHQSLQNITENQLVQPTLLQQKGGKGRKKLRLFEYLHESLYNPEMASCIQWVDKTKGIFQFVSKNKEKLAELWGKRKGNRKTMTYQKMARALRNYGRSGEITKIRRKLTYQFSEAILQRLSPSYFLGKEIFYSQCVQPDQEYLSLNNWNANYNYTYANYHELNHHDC
Outline: as §1

ELF4 = ELF4 (Homo sapiens, UniProt Q99607 1-663); conditions: protein: recombinant; tags: N-terminal GST; dsDNA, one strand shown
Outline: as §1

ELK4 = molecular target: T3, ELK4 (Homo sapiens, UniProt P28324-2 1-405); conditions: protein: recombinant; tags: N-terminal GST; dsDNA, one strand shown
T3 sequence: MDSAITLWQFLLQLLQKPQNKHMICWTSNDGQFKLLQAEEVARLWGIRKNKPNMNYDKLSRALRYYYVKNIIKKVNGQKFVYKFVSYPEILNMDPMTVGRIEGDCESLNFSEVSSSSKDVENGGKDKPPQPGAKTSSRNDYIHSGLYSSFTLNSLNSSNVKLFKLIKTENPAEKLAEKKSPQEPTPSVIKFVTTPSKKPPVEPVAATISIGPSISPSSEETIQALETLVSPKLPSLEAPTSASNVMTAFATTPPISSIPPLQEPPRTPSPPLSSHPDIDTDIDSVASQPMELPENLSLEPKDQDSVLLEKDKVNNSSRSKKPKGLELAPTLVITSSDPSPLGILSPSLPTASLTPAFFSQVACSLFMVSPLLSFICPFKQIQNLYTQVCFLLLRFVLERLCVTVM
Outline: as §1

ETV2 = molecular target: T4, ETV2 (Homo sapiens, UniProt O00321 1-342); conditions: protein: recombinant; tags: N-terminal GST; dsDNA, one strand shown
T4 sequence: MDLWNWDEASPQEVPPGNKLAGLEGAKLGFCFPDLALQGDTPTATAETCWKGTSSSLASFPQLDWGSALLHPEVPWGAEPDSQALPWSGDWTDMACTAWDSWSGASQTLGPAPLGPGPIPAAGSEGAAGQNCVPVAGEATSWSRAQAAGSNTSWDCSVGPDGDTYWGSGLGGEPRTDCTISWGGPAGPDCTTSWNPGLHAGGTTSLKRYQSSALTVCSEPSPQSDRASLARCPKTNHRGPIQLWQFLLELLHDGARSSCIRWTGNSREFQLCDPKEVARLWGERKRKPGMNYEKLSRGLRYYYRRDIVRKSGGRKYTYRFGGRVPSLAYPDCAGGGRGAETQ
Outline: as §1

ELF3 = molecular target: T5, ELF3 (Homo sapiens, UniProt P78545 1-371); conditions: protein: recombinant; tags: N-terminal GST; dsDNA, one strand shown
T5 sequence: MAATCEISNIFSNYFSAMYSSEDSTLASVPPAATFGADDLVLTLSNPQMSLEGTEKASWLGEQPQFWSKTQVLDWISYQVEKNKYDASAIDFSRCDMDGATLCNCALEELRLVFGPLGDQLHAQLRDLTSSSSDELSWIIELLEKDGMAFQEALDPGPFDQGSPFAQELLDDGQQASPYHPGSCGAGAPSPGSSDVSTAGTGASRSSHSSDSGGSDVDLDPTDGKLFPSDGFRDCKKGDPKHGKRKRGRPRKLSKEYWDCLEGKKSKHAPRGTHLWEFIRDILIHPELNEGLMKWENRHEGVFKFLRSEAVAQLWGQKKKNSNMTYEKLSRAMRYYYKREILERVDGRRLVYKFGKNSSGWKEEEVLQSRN
Outline: as §1

CRX = CRX (Homo sapiens, UniProt O43186 1-299); conditions: protein: recombinant; tags: N-terminal GST; dsDNA, one strand shown
Outline: as §1

ETV1 = ETV1 (Homo sapiens, UniProt P50549 1-477); conditions: protein: recombinant; tags: N-terminal GST; dsDNA, one strand shown
Outline: as §1

ERF = molecular target: T6, ERF (Homo sapiens, UniProt P50548 1-548); conditions: protein: recombinant; tags: N-terminal GST; dsDNA, one strand shown
T6 sequence: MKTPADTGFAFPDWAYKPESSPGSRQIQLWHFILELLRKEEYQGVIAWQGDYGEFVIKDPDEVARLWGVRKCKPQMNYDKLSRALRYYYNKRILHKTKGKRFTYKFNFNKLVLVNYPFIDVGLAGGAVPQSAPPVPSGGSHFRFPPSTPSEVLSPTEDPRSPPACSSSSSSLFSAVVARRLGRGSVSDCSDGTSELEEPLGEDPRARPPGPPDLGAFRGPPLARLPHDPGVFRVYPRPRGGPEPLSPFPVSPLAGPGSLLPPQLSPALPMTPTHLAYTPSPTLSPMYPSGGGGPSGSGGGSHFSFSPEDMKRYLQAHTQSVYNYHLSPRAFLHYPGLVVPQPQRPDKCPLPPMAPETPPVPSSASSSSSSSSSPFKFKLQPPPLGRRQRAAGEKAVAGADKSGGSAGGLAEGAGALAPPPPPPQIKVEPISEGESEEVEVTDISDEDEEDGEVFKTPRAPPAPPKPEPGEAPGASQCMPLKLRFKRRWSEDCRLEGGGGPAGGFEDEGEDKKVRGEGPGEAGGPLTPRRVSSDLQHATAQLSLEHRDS
Outline: as §1

ETV3L = molecular target: T7, ETV3L (Homo sapiens, UniProt Q6ZN32 1-361); conditions: protein: recombinant; tags: N-terminal GST; dsDNA, one strand shown
T7 sequence: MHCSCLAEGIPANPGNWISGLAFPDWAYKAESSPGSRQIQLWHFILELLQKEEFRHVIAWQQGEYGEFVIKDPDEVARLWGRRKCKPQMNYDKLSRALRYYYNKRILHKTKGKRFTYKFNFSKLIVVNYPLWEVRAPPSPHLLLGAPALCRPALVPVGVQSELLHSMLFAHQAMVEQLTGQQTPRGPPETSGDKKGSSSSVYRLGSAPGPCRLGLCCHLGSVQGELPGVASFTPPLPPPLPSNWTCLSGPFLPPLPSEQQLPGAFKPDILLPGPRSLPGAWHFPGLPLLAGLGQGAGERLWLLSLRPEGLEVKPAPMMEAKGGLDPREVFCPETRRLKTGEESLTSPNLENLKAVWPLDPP
Outline: as §1

ETS2 = molecular target: T8, ETS2 (Homo sapiens, UniProt P15036 1-469); conditions: protein: recombinant; tags: N-terminal GST; dsDNA, one strand shown
T8 sequence: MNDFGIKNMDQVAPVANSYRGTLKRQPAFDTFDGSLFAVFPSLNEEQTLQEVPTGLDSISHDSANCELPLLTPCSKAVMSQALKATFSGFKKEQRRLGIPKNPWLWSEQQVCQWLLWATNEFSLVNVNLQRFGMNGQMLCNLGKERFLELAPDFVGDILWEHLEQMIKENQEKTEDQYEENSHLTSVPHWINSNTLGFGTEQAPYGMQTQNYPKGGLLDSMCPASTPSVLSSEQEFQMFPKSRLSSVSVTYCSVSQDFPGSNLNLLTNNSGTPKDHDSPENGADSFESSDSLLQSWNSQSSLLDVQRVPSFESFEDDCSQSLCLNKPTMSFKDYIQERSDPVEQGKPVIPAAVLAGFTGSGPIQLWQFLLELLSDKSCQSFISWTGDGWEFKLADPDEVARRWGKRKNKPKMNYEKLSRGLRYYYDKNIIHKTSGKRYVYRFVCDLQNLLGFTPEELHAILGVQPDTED
Outline: as §1

SPDEF = molecular target: T9, SPDEF (Homo sapiens, UniProt O95238 1-335); conditions: protein: recombinant; tags: N-terminal GST; dsDNA, one strand shown
T9 sequence: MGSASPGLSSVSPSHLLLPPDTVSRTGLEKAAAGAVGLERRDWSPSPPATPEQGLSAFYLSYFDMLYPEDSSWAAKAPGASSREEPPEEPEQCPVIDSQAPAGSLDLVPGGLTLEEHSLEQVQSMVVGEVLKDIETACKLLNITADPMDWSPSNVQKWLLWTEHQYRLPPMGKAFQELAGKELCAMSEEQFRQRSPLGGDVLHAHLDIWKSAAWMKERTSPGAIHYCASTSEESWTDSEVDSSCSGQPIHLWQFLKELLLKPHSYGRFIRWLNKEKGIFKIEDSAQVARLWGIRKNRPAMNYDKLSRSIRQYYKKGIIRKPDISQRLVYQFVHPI
Outline: as §1

ETV7 = molecular target: T10, ETV7 (Homo sapiens, UniProt Q9Y603 1-341); conditions: protein: recombinant; tags: N-terminal GST; dsDNA, one strand shown
T10 sequence: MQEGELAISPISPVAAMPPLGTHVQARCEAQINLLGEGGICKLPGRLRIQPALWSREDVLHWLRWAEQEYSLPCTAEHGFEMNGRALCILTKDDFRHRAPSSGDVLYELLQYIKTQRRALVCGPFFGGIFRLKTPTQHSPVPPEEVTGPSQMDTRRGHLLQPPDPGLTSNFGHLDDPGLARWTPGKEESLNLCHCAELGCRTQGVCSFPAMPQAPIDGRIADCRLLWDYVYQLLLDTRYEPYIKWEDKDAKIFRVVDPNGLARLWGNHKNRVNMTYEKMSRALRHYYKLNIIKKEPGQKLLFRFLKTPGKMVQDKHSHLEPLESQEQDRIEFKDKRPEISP
Outline: as §1

ELF5 = molecular target: T11, ELF5 (Homo sapiens, UniProt Q9UKW6-2 1-255); conditions: protein: recombinant; tags: N-terminal GST; dsDNA, one strand shown
T11 sequence: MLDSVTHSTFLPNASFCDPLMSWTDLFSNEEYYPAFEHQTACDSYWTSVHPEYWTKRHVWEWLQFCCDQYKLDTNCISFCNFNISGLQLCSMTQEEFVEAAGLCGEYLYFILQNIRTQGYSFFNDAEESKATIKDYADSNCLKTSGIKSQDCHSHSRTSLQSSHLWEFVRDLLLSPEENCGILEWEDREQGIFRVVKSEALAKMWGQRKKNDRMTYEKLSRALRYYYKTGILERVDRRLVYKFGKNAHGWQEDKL
Outline: as §1

ETV3 = molecular target: T12, ETV3 (Homo sapiens, UniProt P41162-2 1-143); conditions: protein: recombinant; tags: N-terminal GST; dsDNA, one strand shown
T12 sequence: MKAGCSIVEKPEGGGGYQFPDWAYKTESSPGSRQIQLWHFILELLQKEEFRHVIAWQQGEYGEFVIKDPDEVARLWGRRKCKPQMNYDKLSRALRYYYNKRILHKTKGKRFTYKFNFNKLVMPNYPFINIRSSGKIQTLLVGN
Outline: as §1

ETV6 = ETV6 (Homo sapiens, UniProt P41212 1-452); conditions: protein: recombinant; tags: N-terminal GST; dsDNA, one strand shown
Outline: as §1

Sequence of ELF4 (Q99607 whole entry): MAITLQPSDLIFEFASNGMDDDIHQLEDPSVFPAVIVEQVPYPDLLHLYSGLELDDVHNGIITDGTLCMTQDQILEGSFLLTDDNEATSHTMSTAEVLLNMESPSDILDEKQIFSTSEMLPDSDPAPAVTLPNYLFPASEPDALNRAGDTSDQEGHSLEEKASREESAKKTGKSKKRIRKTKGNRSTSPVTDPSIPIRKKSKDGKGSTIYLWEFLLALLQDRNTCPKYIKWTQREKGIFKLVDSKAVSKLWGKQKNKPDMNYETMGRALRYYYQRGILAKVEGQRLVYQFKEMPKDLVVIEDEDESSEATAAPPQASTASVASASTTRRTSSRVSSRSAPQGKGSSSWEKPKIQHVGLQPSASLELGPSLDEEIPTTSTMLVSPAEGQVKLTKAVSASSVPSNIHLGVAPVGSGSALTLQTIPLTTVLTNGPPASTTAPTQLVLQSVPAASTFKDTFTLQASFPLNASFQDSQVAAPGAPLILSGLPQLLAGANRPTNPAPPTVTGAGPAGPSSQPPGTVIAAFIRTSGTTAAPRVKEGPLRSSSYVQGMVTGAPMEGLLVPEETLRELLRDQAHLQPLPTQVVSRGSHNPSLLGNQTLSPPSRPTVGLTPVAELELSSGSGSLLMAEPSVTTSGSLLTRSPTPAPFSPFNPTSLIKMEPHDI
Sequence of CRX (O43186 whole entry): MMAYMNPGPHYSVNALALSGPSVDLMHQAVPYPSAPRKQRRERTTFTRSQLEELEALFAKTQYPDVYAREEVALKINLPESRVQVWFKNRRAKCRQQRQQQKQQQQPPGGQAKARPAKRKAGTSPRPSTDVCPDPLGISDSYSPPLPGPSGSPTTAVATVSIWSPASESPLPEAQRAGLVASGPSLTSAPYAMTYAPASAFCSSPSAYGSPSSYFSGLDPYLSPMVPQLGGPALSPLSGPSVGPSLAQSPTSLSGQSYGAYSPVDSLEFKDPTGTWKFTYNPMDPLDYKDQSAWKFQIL
Sequence of HSF1 (Q00613 whole entry): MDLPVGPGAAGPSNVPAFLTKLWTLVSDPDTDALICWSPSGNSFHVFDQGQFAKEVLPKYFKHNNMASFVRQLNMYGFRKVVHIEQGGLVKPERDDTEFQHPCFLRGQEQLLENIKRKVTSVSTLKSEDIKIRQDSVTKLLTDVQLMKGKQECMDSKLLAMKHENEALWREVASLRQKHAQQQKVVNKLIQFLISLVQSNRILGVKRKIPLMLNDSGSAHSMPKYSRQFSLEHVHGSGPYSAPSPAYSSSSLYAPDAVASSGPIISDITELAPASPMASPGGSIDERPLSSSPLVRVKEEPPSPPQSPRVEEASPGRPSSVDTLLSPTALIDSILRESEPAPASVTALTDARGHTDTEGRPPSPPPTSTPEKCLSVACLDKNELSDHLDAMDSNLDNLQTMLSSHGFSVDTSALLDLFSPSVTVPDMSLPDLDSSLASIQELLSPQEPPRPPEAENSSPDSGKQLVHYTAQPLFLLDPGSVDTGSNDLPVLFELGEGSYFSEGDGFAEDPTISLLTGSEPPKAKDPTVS
Sequence of ETV6 (P41212 whole entry): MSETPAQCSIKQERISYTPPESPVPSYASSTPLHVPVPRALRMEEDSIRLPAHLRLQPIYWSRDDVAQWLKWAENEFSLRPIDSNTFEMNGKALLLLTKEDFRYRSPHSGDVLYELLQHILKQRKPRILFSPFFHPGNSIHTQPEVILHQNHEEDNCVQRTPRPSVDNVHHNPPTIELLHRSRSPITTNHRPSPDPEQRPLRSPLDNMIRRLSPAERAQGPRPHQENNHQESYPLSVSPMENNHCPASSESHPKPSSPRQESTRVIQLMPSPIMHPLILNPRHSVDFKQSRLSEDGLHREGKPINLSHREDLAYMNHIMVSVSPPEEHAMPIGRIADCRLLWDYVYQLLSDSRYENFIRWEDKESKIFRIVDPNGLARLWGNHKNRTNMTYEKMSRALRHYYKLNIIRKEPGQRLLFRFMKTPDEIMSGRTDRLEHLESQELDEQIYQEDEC
Sequence of ETV5 (P41161 whole entry): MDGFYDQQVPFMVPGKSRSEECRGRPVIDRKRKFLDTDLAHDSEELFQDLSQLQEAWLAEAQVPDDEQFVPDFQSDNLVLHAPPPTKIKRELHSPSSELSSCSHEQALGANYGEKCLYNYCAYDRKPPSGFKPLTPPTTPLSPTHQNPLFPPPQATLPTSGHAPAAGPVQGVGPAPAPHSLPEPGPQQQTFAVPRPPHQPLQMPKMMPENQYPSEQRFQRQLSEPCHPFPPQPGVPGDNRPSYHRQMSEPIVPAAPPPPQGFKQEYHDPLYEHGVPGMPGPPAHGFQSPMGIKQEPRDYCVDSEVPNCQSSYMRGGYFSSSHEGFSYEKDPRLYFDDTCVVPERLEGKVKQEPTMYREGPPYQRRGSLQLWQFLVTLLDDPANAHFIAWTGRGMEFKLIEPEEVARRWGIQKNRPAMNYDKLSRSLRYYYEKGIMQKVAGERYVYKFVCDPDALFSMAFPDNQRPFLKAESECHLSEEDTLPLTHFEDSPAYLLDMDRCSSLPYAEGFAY
Sequence of ETV1 (P50549 whole entry): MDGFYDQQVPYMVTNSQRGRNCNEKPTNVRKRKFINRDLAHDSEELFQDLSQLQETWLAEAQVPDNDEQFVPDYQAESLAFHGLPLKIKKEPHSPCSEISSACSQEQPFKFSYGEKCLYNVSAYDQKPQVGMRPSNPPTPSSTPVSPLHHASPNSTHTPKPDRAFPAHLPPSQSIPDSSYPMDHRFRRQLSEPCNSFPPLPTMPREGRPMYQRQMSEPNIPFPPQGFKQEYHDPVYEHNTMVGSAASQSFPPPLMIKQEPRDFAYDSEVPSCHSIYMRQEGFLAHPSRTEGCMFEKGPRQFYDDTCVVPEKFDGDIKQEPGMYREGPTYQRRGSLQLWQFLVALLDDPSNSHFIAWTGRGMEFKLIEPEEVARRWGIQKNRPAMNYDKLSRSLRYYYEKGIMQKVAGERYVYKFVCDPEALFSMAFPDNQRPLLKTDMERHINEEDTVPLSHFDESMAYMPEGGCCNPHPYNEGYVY

Question: How did the binding signal (FEV) turn out when TGGCTA was run?
Answer: The binding signal was 1.22 fold enrichment (6-mer frequency, TF over GST control).

Question: And the binding signal (ETV5)?
Answer: Its binding signal is 1.2 fold enrichment (6-mer frequency, TF over GST control).

Question: What about the binding signal (HSF1) of the same sequence?
Answer: Its binding signal is 1.25 fold enrichment (6-mer frequency, TF over GST control).

Question: And the binding signal (SPIC)?
Answer: The binding signal was 1.25 fold enrichment (6-mer frequency, TF over GST control).

Question: What about the binding signal (ELF4) of the same sequence?
Answer: Its binding signal is 1.19 fold enrichment (6-mer frequency, TF over GST control).

Question: And the binding signal (ELK4)?
Answer: Its binding signal is 1.47 fold enrichment (6-mer frequency, TF over GST control).

Question: What about the binding signal (ETV2) of the same sequence?
Answer: Its binding signal is 1.23 fold enrichment (6-mer frequency, TF over GST control).

Question: What about the binding signal (ELF3) of the same sequence?
Answer: The binding signal was 1.27 fold enrichment (6-mer frequency, TF over GST control).

Question: What about the binding signal (CRX) of the same sequence?
Answer: Its binding signal is 1.35 fold enrichment (6-mer frequency, TF over GST control).

Question: And the binding signal (ETV1)?
Answer: The binding signal was 1.16 fold enrichment (6-mer frequency, TF over GST control).

Question: What about the binding signal (ERF) of the same sequence?
Answer: The binding signal was 1.33 fold enrichment (6-mer frequency, TF over GST control).

Question: And the binding signal (ETV3L)?
Answer: Its binding signal is 1.21 fold enrichment (6-mer frequency, TF over GST control).

Question: And the binding signal (ETS2)?
Answer: The binding signal was 1.16 fold enrichment (6-mer frequency, TF over GST control).

Question: What about the binding signal (SPDEF) of the same sequence?
Answer: The binding signal was 1.28 fold enrichment (6-mer frequency, TF over GST control).

Question: And the binding signal (ETV7)?
Answer: Its binding signal is 1.29 fold enrichment (6-mer frequency, TF over GST control).

Question: And the binding signal (ELF5)?
Answer: Its binding signal is 1.14 fold enrichment (6-mer frequency, TF over GST control).

Question: What about the binding signal (ETV3) of the same sequence?
Answer: Its binding signal is 1.18 fold enrichment (6-mer frequency, TF over GST control).

Question: What about the binding signal (ETV6) of the same sequence?
Answer: Its binding signal is 1.28 fold enrichment (6-mer frequency, TF over GST control).
